# In the supplement of paper PMC6522484:
# ± gives the standard deviation of the averaged measurements.
# Legend:
# DLD1 [1] = test: cell viability (CellTiter-Glo) relative to plate median (fraction of plate median); higher = more viable cells; details: 5 µM; treatment time 24 h; reporter: 7TFP
# How it was run: (§1)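 Two independent replicates were averaged for each reported value. Library compounds were applied at a final 5 µM for 24 h to colorectal cancer cell lines stably expressing lentiviral TCF/Wnt firefly luciferase reporters. Firefly luciferase or CellTiterGlo luminescence from each well was normalised to the plate median.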
# HCT116 = test: as above; details: 5 µM; treatment time 24 h; reporter: TCF4/Wnt
# How it was run: as §1
# SW480 [2] = test: as above; details: 5 µM; treatment time 24 h; reporter: 7TFP
# How it was run: as §1
# DLD1 [3] = test: TCF/Wnt firefly luciferase reporter signal relative to plate median (fraction of plate median); higher = higher Wnt reporter signal; details: 5 µM; treatment time 24 h; reporter: 7TFP
# How it was run: as §1
# SW480 [4] = test: as above; details: 5 µM; treatment time 24 h; reporter: 7TFP
# How it was run: as §1
Structure (SMILES),cell viability (DLD1 [1]),cell viability (HCT116),cell viability (SW480 [2]),TCF/Wnt firefly luciferase reporter signal (DLD1 [3]),TCF/Wnt firefly luciferase reporter signal (SW480 [4])
CC(=O)NS(=O)(=O)c1ccc(N)cc1,1.07 ± 0.05,0.978 ± 0.088,1.05 ± 0.057,1.01 ± 0.22,0.854 ± 0.023
CCN(CC)CCNC(=O)c1cc(S(C)(=O)=O)ccc1OC,0.99 ± 0.13,1.025 ± 0.0071,1 ± 0.023,0.971 ± 0.084,0.925 ± 0.039
C[C@]12CC[C@@H]3c4ccc(O)cc4CC[C@H]3[C@@H]1CCC2=O,0.894 ± 0.038,1.05 ± 0.057,0.995 ± 0.064,1.15 ± 0.064,1.07 ± 0.085
